The results in this text go back to PubChem BioAssay AID818 (SRMLSC, 2007).

Structures are written as SMILES. The campaign covered roughly 140,000 compounds. About 2,100 (1.5%) were called active. Only a selection was taken, and actives are over-represented in it overall. Values without a mark were called inactive.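 How the source made its calls: active means viability at or under a set limit, the compound median less 4 SD (cut at about 6% in these data); inactive means the rest.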

A short description of the experiment: primary screen for suppressors of beta-catenin knockout HCT116 cell growth, colon tumor, human (AID 818).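 Further: 0% = Hyamine 1622 control at 20 µM and 100% = untreated cell control.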 Conditions: CellTiter-Glo, 60 h, at 10 µM, hits give low values.
The term viability denotes a read-out of living cells in per cent, often relative to untreated cells. As for `Cc1ccc2[nH]c(=O)c(CC=C(Cl)Cl)c(C)c2c1`, the viability was 88.7%.

In the case of `CCCCOc1ccc(C(=O)NCc2ccncc2)cc1`, the viability was 70.7%.

For the molecule `CC1=CC(C)(C)Nc2ccc(OC(=O)CN3C(=O)C4CCCCC4C3=O)cc21` (stereo unspecified), the viability was 0.52% (active).

For the molecule `COc1cc2c(cc1O)C(SC)=NC(C)(C)C2`, the viability is 2.29% (active).

As to `O=C(NCCOCc1ccc(Cl)cc1)c1ncn[nH]1`, the viability was 93%.

For `Cc1c(Cl)cccc1NC(=O)Nc1ccc(C(=O)N2CCCC2)cc1`, the viability was 70.1%.

On to `CCOC(=O)c1cc2c(=O)n3ccccc3nc2n(CC(C)C)c1=NC(=O)c1c(-c2c(F)cccc2Cl)noc1C`, for which the viability was 66.4%.

In the case of `CC(C)[C@H](NC(=O)c1ccc(F)cc1)C(=O)OCC(=O)NC(=O)c1cccn1C`, the viability was 93.5%.

With `Cc1c(/C=N/N2C(=O)C3C4C=CC(C4)C3C2=O)c2ccccc2n1C` (stereo unspecified), the viability was 90.7%.

On to `COc1ccc(CC(=O)Nc2ccc(C(=O)NC(C)(C)C)cc2)cc1`, for which the viability was 84.5%.

Regarding `Cc1cccc(CSc2ccc(-c3cccs3)nn2)c1`, the viability was 75.7%.

For `COc1cc(OC)nc(N/N=C(\c2ccccc2)c2ccncc2)n1`, the viability was 63.6%.

Consider `COc1cccc(/C=N/NC(=O)CNC(=O)c2ccc(S(=O)(=O)N3CCOCC3)cc2)c1OC`, for which the viability is 90.8%.

As to `O=C(CC1NCCNC1=O)Nc1cc(Cl)cc(Cl)c1` (stereo unspecified), the viability is 87.8%.

Consider `O=C(NCCN1CCN(Cc2ccccc2)CC1)c1cc2c(=O)[nH]c3ccccc3c2s1`, for which the viability was 1.35% (active).

Turning to `COc1ccc(OC)c(-c2c(=O)n(OCc3ccccc3Br)c3ccccc3[n+]2[O-])c1`, the viability is 74.9%.

As to `Cc1ccc(-c2csc(NC(=O)c3cccs3)n2)cc1`, the viability was 95.5%.

On to `Cc1cc(Br)ccc1NC(=O)C1CCCO1` (stereo unspecified), for which the viability was 96.2%.

`CCc1ccc(-c2nn(-c3ccccc3)cc2CSC(=N)N)cc1`: the viability was 1.57% (active).

On to `COc1ccc2c(-c3ccccc3)cc(SCC(=O)N(C)C3CCS(=O)(=O)C3)nc2c1` (stereo unspecified), for which the viability was 81.2%.

On to `Cc1ccc(Sc2ccncc2S(N)(=O)=O)cc1`, for which the viability is 87.3%.

On to `CC(C)(C)c1ccc(C(=O)NCCn2c(N)c(C#N)c3nc4ccccc4nc32)cc1`, for which the viability was 66.5%.

`O=C(c1c(Cl)nc2sccn12)N1CCCc2ccccc21`: the viability is 91.5%.

`CCC(C)(NC(=O)c1ccccn1)C(=O)NC1CCCCC1` (stereo unspecified): the viability is 89.8%.

For `O=C(O)c1cnn2c(C(F)(F)F)cc(-c3ccccc3)nc12`, the viability is 96.5%.

Consider `C[C@@H](O)c1nc2ccccc2n1N`, for which the viability is 96%.

On to `O=C(NC(Nc1nc2ccc([N+](=O)[O-])cc2s1)(C(F)(F)F)C(F)(F)F)c1ccccc1`, for which the viability was 1.34% (active).

Regarding `CCc1nnc(NC(=O)/C=C/c2ccc(C)o2)s1`, the viability was 97.8%.

On to `CCN(CC)c1ccc(/C=N/Nc2nc(C)cc(=O)[nH]2)cc1`, for which the viability is 76.5%.

In the case of `CCOc1ccccc1C1CC(c2cccc(NS(C)(=O)=O)c2)=NN1C(=O)c1ccccc1` (stereo unspecified), the viability was 79.6%.

With `FC(F)(F)c1cccc(NC(=S)Nc2cccc(Cl)c2)c1`, the viability was 5.77% (active).

With `CCOC(=O)NN1C(=O)c2ccccc2NC1c1ccccc1O` (stereo unspecified), the viability was 95%.

Consider `CN(C)C(=O)c1ccc2c(c1)C1C3CCC(C3)C1C(c1ccccc1)N2` (stereo unspecified), for which the viability was 83.3%.

Consider `Nc1ccc(Nc2ccccc2)cc1`, for which the viability was 5.41% (active).

In the case of `N=C(N)SCc1cccc2ccccc12`, the viability was 79.3%.

For the molecule `CCC(C)C(=O)Nc1cc([N+](=O)[O-])ccc1Cl` (stereo unspecified), the viability is 96.4%.

Regarding `COc1ccccc1-n1nnnc1S(=O)(=O)Cc1ccc(Cl)cc1`, the viability was 2.91% (active).

In the case of `O=C(Nc1cccc(Cl)c1)Nc1ccccc1NS(=O)(=O)c1cccs1`, the viability was 71.1%.

For `CCc1ccc(NC2Nc3cc(C)nn3S2)cc1` (stereo unspecified), the viability was 95.4%.

Take `Cc1ccc(-c2nc(-c3cccnc3)sc2CC(=O)Nc2ccc(C)c(Cl)c2)cc1`: the viability was 58.3%.

Regarding `Cc1cccc(OCC(=O)NC(=S)Nc2ccccc2N2CCOCC2)c1`, the viability was 98.4%.

For `O=C(CC(O)(C(F)(F)F)C(F)(F)F)Nc1ccc(Cl)c(Cl)c1`, the viability is 2.26% (active).

On to `CSCCC(Nc1ccc(S(=O)(=O)N2CCOCC2)cc1[N+](=O)[O-])C(=O)OCC(=O)N(C(C)C)C(C)C` (stereo unspecified), for which the viability is 92.2%.

Take `c1ccc2[nH]c(NCCN3CCOCC3)nc2c1`: the viability was 92%.

For `CC(=O)Nc1ccc(NC(=S)NC(=O)c2ccc([N+](=O)[O-])c(C)c2)cc1`, the viability is 93.3%.

With `Brc1ccc(-c2csc(N/N=C/c3ccc4c(c3)OCO4)n2)cc1`, the viability is 84.8%.

With `O=C(O)c1cccc(S(=O)(=O)Nc2ccc(O)cc2Sc2nc3ccccc3s2)c1`, the viability is 91.9%.

As to `CSc1ccc(/C=N/NC(=O)c2cccc(Cl)c2)cc1`, the viability was 84.1%.

Consider `COC(C(=O)NCc1ccccc1C)c1ccccc1` (stereo unspecified), for which the viability is 90%.

`COc1ccccc1N=Cc1c(O)c2ccccc2oc1=O`: the viability is 84.7%.

On to `O=C(COc1ccc(/C=N/NC(=O)c2ccc(O)cc2)cc1)Nc1ccc([N+](=O)[O-])cc1`, for which the viability is 64.3%.

`O=C(Nc1ccc2c(c1)OCCO2)c1ccncc1`: the viability was 100%.

Regarding `O=C(O)C1CC(=O)N(Cc2cccnc2)C1` (stereo unspecified), the viability was 90.7%.

For `O=C(CC(=O)Nc1ccc(Cl)c(Cl)c1)N/N=C/c1ccc(O)cc1`, the viability was 81%.

On to `CCCCn1c(O)c(N=NC(=O)Cn2c(C(F)(F)F)nc3ccccc32)c2ccccc21`, for which the viability is 93.1%.

For `COCCn1c(SCC(=O)Nc2ccc3c(c2)CCC3)nc2ccccc2c1=O`, the viability was 81.5%.

As to `CCC1CCc2c(sc(NC(C)=O)c2C#N)C1` (stereo unspecified), the viability was 101%.

In the case of `Cc1ccc2[nH]cc(CCNC(=O)c3ccc([N+](=O)[O-])cc3)c2c1`, the viability was 106%.

With `CCc1ccc2c(c1)C1(NN=C(c3ccccc3)S1)C(=O)N2` (stereo unspecified), the viability is 4.17% (active).

In the case of `CCOc1ccc(C(=O)Nc2nccs2)cc1[N+](=O)[O-]`, the viability is 94%.

Turning to `O=C(Cn1nnc(-c2ccccc2)n1)N/N=C/c1ccc(-c2ccc(Cl)cc2)o1`, the viability was 80.7%.

As to `Cc1cccc(N2CCN(C(=O)c3ccccc3NC(=O)C3CCCCC3C(=O)O)CC2)c1` (stereo unspecified), the viability is 93.7%.

`CC1=CC(C)(C)Nc2ccc(OC(=O)C(Cc3ccccc3)N3C(=O)C4CCCCC4C3=O)cc21` (stereo unspecified): the viability was 44.7%.

In the case of `COc1ccc(S(=O)(=O)Nc2ccc(O)c(Sc3nc4ccccc4s3)c2)cc1`, the viability is 82.2%.

Turning to `Cc1ccc(C(CC(=O)O)Nc2nc(N3CCCCC3)nc(N3CCCCC3)n2)cc1` (stereo unspecified), the viability was 97.6%.

With `CCC(CC)C(=O)N1CCN(c2cccc(C)c2C)CC1`, the viability is 43.6%.

Consider `CC(C)(C)CC(C)(C)NCC(O)COCCOc1ccc(Br)cc1` (stereo unspecified), for which the viability was 1.6% (active).

As to `c1ccc2c(c1)C(=NC1CCCCC1)NC2=NC1CCCCC1`, the viability is 5.56% (active).

In the case of `c1ccc2c(c1)CSc1sccc1C2=C1CCNCC1`, the viability was 3.31% (active).

Take `Cc1cc(Nc2ccccc2)nc(N)n1`: the viability was 93.5%.

With `COC(=O)C(NC(=O)c1ccc(OC)cc1)(Nc1ncc(S(=O)(=O)c2ccc([N+](=O)[O-])cc2)s1)C(F)(F)F` (stereo unspecified), the viability is 77.8%.

In the case of `CCOC(=O)C1=C(c2ccc(OC)cc2)C(=O)c2ccccc2C1=O`, the viability was 1.16% (active).

On to `O=C(CSc1nc2ccccc2[nH]1)c1cccs1`, for which the viability is 78.2%.

`COc1ccc(-n2c(C)nc3c(cnn3-c3ccccc3)c2=O)cc1`: the viability was 29.9%.

Regarding `N#CCSc1nc2ccccc2c(=O)n1-c1ccccc1`, the viability is 101%.

Turning to `COc1ccccc1NC(=O)CCCc1c[nH]c2ccccc12`, the viability was 101%.

For the molecule `COc1ccc(OC(C)C(=O)NCCc2nc3ccccc3[nH]2)cc1` (stereo unspecified), the viability is 99.8%.

Take `Cc1ccc(C(=O)N/C(=C/c2cccnc2)C(=O)O)cc1`: the viability is 87.7%.

Consider `CCOc1ccc(NC(=O)CCC(=O)n2nc(C)cc2C)cc1`, for which the viability is 96.2%.

`COc1ccc(Cl)cc1-n1c(C)cc(C(=O)OCC(=O)N2CC(=O)Nc3ccccc32)c1C`: the viability was 69.3%.

As for `O=C(/C=C/Sc1ncn[nH]1)c1ccc(Cl)cc1`, the viability is 4.54% (active).

Take `COCCNc1nc(N)c([N+](=O)[O-])c(NCCO)n1`: the viability is 98.5%.

Turning to `CCc1ccc(NC(=O)C(C)OC(=O)/C=C/c2cccc([N+](=O)[O-])c2)cc1` (stereo unspecified), the viability is 90.3%.

As to `CCN(C(=O)COc1cccnc1[N+](=O)[O-])C1CCS(=O)(=O)C1` (stereo unspecified), the viability is 85.6%.

With `COc1ccc(C(C(=O)NC2CCCCC2)N(C(=O)Cc2c[nH]c3ccccc23)c2ccccc2)cc1OC` (stereo unspecified), the viability was 63.4%.

With `CNC(=O)c1csc(-c2ccccc2)n1`, the viability is 96.8%.

As for `O=S(=O)(NCC1CCCO1)c1cnc(Cl)c(Cl)c1` (stereo unspecified), the viability is 69.3%.

As to `Cc1[nH]c(=O)c(C(=O)/C=C/c2ccccc2)c2c1CCCC2`, the viability was 2.53% (active).

`Cc1ccc(/C=N/NC(=O)COc2ccccc2-c2ccccc2)cc1`: the viability was 13.9%.

As to `Cc1cc(Nc2ccccc2)n(C(=O)c2ccc(N)cc2)n1`, the viability was 85.7%.

In the case of `N#Cc1cccc(NC(=O)COC(=O)c2ccccc2C(=O)c2ccc(Cl)c([N+](=O)[O-])c2)c1`, the viability is 3.2% (active).

Regarding `O=C(Nc1ccc(CSc2ccccc2)cc1)c1ccc(CN2CCOCC2)cc1`, the viability is 12.2%.

For `CC(=O)OC(C)C[N+](C)(C)C` (stereo unspecified), the viability was 102%.

Take `O=C(NCc1ccccc1Cl)C1CCC(CNc2c(N3CCCCC3)c(=O)c2=O)CC1` (stereo unspecified): the viability was 98.7%.

Consider `Cc1nc(Cl)c2oc3ccccc3c2n1`, for which the viability was 2.84% (active).

Regarding `Fc1ccccc1/C=C1\CCCC2=C1Nc1ncnn1C2c1ccccc1F` (stereo unspecified), the viability is 4.91% (active).
